Experimental data reported in publication PMC7862700, “An all-to-all approach to the identification of sequence-specific readers for epigenetic DNA modifications on cytosine”.

Columns and labels:
Assay in all cases: DAPPL (digital affinity profiling via proximity ligation, sequencing); 10 mM Tris-HCl pH 7.5, 50 mM NaCl, 1 mM DTT, 4% glycerol, room temperature, 30 min; GST-TFs on glutathione beads, 16-mer random dsDNA library, 0.1% formaldehyde crosslink after washing; high values mean tight binding
[1] = molecular target: T1, FLI1 (Homo sapiens, UniProt Q01543 1-452); details: protein: recombinant; tags: N-terminal GST; dsDNA, one strand shown
T1 sequence: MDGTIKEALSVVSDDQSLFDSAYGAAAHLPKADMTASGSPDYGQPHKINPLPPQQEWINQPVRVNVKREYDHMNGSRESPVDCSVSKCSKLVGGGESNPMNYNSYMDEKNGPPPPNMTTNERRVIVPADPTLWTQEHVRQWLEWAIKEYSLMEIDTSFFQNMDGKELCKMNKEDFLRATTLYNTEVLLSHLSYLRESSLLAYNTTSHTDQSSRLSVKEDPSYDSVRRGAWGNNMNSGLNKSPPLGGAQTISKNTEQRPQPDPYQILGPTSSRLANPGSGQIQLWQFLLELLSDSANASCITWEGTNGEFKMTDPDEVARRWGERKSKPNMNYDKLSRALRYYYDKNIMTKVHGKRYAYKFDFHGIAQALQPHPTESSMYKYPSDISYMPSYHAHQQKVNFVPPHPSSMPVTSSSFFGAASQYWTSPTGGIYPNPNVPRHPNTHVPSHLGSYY
Method in brief: (§1)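 A tag-only sample was pooled with DNA-barcoded human transcription factors that had been expressed in yeast as GST fusions and captured on glutathione beads. The pools were incubated for 30 min at room temperature with 200 nmole of a random double-stranded 16-mer DNA library in Tris/NaCl/DTT/glycerol buffer, then washed, crosslinked with 0.1% formaldehyde, proximity-ligated (BsaI/T4 ligase, 1 h, 37 °C), PCR-amplified and sequenced on an Illumina NextSeq500. Binding signal is each hexamer's read frequency for a factor divided by its frequency for the tag-only sample.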

[2] = molecular target: T2, ELK1 (Homo sapiens, UniProt P19419 1-428); details: protein: recombinant; tags: N-terminal GST; dsDNA, one strand shown
T2 sequence: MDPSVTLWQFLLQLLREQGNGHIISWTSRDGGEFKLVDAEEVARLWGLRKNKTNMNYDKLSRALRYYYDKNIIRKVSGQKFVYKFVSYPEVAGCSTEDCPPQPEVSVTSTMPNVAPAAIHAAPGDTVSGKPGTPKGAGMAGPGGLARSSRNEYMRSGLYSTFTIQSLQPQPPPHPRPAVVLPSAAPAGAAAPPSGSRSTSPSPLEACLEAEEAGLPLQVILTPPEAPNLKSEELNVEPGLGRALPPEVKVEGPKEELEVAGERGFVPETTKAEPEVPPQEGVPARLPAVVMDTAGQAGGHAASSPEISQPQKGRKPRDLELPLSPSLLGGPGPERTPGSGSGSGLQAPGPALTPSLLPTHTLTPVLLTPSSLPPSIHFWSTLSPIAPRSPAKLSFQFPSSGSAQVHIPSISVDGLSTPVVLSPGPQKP
Method in brief: as §1

[3] = molecular target: T3, GABPA (Homo sapiens, UniProt Q06546 1-454); details: protein: recombinant; tags: N-terminal GST; dsDNA, one strand shown
T3 sequence: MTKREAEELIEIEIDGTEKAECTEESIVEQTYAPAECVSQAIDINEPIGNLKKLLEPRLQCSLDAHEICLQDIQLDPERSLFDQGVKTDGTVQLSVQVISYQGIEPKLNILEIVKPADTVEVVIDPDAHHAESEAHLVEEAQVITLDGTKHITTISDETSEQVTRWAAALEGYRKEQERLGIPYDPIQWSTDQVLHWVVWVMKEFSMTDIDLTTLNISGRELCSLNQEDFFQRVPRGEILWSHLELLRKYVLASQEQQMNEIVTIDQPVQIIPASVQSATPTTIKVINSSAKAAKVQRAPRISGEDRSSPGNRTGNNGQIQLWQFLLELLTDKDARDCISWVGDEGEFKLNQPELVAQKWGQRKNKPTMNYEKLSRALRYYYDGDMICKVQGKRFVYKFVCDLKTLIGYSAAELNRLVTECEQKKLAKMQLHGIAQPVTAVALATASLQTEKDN
Method in brief: as §1

[4] = molecular target: T4, ERG (Homo sapiens, UniProt P11308 1-479); details: protein: recombinant; tags: N-terminal GST; dsDNA, one strand shown
T4 sequence: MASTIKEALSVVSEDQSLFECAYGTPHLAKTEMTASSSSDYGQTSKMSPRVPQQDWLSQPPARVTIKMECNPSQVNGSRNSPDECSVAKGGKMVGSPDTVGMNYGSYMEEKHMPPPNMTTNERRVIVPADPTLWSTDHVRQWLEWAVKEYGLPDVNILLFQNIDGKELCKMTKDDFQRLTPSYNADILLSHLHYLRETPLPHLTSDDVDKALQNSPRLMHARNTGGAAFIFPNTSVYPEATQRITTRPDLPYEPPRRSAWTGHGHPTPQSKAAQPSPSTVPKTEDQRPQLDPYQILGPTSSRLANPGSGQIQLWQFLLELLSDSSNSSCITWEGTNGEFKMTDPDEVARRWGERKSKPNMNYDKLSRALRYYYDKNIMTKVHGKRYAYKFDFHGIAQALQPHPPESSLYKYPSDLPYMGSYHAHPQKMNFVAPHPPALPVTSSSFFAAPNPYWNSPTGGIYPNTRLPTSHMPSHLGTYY
Method in brief: as §1

[5] = molecular target: ELF1 (Homo sapiens, UniProt P32519 1-619); details: protein: recombinant; tags: N-terminal GST; dsDNA, one strand shown
Chain of ELF1 (P32519 whole entry): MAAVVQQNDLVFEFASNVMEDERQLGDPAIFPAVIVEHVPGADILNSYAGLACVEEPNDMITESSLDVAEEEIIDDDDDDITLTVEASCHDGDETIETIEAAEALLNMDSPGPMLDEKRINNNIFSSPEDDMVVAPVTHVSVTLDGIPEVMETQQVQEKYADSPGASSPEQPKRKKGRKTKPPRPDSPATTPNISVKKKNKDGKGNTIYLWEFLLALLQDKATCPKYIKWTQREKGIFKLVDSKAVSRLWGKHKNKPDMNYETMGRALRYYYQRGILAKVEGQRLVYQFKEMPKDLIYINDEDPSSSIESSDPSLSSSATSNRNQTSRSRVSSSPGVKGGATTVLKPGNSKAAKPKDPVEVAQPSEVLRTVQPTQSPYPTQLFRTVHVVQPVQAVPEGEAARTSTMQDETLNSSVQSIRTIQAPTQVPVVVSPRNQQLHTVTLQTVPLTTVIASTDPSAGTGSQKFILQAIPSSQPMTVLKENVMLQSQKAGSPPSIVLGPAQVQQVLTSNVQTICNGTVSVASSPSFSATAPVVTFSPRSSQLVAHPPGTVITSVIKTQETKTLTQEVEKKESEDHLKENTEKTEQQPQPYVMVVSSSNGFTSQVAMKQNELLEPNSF
Method in brief: as §1

[6] = molecular target: T5, EHF (Homo sapiens, UniProt Q9NZC4 1-300); details: protein: recombinant; tags: N-terminal GST; dsDNA, one strand shown
T5 sequence: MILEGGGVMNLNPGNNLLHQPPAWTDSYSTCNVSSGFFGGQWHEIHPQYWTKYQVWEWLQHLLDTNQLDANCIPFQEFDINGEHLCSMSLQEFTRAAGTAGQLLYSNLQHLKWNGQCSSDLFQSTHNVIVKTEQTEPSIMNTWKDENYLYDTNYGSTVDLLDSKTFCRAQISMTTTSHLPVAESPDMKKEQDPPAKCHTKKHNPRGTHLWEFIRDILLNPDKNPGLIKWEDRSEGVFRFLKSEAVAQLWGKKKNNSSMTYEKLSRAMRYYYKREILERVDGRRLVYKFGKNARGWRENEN
Method in brief: as §1

[7] = molecular target: SPI1 (Homo sapiens, UniProt P17947 1-270); details: protein: recombinant; tags: N-terminal GST; dsDNA, one strand shown
Method in brief: as §1

[8] = molecular target: SPIB (Homo sapiens, UniProt Q01892 1-262); details: protein: recombinant; tags: N-terminal GST; dsDNA, one strand shown
Chain of SPIB (Q01892 whole entry): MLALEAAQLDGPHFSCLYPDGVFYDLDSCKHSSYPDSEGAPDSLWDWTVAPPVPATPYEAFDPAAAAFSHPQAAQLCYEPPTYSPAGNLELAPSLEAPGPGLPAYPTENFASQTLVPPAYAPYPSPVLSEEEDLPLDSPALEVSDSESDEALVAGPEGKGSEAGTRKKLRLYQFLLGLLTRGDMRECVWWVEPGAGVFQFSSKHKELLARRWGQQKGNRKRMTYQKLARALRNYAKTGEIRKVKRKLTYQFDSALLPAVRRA
Method in brief: as §1

[9] = molecular target: T6, ELK3 (Homo sapiens, UniProt P41970 1-407); details: protein: recombinant; tags: N-terminal GST; dsDNA, one strand shown
T6 sequence: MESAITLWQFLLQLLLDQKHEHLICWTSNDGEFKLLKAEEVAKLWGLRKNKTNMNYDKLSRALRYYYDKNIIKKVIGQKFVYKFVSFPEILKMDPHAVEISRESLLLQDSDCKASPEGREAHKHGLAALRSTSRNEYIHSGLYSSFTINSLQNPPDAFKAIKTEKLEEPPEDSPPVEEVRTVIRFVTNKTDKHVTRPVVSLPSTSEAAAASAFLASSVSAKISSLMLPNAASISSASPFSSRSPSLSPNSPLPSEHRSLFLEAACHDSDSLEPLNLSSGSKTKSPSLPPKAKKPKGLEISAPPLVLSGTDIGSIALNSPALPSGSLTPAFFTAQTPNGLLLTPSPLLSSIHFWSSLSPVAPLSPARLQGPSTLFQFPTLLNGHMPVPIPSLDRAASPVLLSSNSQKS
Method in brief: as §1

[10] = molecular target: T7, FEV (Homo sapiens, UniProt Q99581 1-238); details: protein: recombinant; tags: N-terminal GST; dsDNA, one strand shown
T7 sequence: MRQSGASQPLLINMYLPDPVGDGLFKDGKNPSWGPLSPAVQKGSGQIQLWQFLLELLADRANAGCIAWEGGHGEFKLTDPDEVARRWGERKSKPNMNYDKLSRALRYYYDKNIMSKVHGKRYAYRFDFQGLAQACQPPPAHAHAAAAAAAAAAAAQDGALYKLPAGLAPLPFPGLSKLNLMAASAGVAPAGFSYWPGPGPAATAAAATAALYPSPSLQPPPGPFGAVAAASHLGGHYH
Method in brief: as §1

[11] = molecular target: ETV5 (Homo sapiens, UniProt P41161 1-510); details: protein: recombinant; tags: N-terminal GST; dsDNA, one strand shown
Chain of ETV5 (P41161 whole entry): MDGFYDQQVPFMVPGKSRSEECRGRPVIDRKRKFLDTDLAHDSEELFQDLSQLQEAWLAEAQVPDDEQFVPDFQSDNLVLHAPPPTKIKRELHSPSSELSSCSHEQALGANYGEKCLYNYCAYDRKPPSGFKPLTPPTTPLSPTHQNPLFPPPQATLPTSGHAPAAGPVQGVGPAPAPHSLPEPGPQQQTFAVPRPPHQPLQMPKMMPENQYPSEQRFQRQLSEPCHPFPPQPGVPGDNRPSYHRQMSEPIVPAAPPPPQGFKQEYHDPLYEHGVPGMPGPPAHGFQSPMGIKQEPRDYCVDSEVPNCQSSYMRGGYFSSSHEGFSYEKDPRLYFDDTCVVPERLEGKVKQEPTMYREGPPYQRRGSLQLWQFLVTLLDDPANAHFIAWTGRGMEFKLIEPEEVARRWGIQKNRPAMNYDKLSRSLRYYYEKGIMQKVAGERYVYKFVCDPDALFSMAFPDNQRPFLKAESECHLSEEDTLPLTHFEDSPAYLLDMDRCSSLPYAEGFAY
Method in brief: as §1

[12] = molecular target: HSF1 (Homo sapiens, UniProt Q00613 1-529); details: protein: recombinant; tags: N-terminal GST; chain copies: 3; dsDNA, one strand shown
Chain of HSF1 (Q00613 whole entry): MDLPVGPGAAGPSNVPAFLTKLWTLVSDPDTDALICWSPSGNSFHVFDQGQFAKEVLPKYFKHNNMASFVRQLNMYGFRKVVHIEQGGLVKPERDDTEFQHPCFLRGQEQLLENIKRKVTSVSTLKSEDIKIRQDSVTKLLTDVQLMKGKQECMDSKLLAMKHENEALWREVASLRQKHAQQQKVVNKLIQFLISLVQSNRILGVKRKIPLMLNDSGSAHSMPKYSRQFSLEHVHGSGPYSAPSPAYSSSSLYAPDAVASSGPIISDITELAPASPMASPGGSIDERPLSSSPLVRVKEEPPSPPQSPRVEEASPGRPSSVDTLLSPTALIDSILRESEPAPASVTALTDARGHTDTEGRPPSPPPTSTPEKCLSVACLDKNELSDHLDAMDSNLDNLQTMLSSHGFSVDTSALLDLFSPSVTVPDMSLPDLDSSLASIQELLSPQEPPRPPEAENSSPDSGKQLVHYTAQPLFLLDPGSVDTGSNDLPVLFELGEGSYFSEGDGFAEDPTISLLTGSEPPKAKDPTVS
Method in brief: as §1

[13] = molecular target: T8, SPIC (Homo sapiens, UniProt Q8N5J4 1-248); details: protein: recombinant; tags: N-terminal GST; dsDNA, one strand shown
T8 sequence: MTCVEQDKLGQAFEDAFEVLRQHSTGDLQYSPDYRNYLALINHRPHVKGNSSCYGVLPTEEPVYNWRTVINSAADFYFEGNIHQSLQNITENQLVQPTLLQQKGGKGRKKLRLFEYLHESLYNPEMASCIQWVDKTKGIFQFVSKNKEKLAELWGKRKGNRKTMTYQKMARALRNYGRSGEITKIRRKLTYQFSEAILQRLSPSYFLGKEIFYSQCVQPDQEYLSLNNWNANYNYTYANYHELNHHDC
Method in brief: as §1

[14] = molecular target: ELF4 (Homo sapiens, UniProt Q99607 1-663); details: protein: recombinant; tags: N-terminal GST; dsDNA, one strand shown
Chain of ELF4 (Q99607 whole entry): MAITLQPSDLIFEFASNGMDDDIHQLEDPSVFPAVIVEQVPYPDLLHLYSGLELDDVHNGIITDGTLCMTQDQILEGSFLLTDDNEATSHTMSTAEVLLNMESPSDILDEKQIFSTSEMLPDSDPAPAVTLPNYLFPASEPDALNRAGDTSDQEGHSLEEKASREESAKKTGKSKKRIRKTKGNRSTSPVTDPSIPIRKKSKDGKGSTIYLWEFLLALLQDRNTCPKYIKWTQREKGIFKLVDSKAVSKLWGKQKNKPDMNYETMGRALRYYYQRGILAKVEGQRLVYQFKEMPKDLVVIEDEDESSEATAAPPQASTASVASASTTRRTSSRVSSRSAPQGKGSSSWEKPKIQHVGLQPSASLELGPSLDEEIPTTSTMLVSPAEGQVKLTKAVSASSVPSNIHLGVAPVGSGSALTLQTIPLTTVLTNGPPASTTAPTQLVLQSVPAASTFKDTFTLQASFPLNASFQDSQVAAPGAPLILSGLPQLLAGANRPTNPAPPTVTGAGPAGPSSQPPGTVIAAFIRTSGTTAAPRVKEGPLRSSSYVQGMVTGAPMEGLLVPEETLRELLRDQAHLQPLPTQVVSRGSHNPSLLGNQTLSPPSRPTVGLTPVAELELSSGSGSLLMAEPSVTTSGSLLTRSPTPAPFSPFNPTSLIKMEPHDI
Method in brief: as §1

[15] = molecular target: T9, ELK4 (Homo sapiens, UniProt P28324-2 1-405); details: protein: recombinant; tags: N-terminal GST; dsDNA, one strand shown
T9 sequence: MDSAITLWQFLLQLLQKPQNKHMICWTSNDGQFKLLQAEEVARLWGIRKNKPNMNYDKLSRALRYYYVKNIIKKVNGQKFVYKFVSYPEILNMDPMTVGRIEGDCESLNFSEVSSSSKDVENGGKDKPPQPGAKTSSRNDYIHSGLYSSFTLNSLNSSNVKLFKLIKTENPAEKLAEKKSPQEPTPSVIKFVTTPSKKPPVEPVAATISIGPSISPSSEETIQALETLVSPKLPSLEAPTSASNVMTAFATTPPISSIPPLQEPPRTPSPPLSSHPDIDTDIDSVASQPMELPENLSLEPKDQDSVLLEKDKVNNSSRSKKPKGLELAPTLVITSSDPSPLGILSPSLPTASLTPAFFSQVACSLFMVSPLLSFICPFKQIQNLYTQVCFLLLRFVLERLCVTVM
Method in brief: as §1

[16] = molecular target: T10, ETV2 (Homo sapiens, UniProt O00321 1-342); details: protein: recombinant; tags: N-terminal GST; dsDNA, one strand shown
T10 sequence: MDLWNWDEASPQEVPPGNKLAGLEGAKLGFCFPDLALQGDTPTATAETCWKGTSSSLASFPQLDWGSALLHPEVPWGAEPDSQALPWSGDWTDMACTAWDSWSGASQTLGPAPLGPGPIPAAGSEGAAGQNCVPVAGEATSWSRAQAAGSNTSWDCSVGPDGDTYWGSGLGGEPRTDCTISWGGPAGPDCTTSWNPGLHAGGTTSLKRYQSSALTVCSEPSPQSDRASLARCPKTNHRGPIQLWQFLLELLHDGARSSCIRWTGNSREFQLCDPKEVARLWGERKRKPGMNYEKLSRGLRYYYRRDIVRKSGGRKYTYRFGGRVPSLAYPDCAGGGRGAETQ
Method in brief: as §1

[17] = molecular target: T11, ELF3 (Homo sapiens, UniProt P78545 1-371); details: protein: recombinant; tags: N-terminal GST; dsDNA, one strand shown
T11 sequence: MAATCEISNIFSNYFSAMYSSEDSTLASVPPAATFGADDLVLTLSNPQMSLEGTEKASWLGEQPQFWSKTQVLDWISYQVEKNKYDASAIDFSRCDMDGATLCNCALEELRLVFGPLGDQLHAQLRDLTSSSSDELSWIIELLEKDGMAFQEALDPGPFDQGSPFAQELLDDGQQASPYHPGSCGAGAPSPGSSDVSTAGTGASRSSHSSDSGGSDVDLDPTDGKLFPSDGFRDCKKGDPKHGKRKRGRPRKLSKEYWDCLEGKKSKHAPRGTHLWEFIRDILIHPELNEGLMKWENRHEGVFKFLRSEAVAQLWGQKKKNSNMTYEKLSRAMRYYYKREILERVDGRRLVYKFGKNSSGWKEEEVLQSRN
Method in brief: as §1

[18] = molecular target: CRX (Homo sapiens, UniProt O43186 1-299); details: protein: recombinant; tags: N-terminal GST; dsDNA, one strand shown
Chain of CRX (O43186 whole entry): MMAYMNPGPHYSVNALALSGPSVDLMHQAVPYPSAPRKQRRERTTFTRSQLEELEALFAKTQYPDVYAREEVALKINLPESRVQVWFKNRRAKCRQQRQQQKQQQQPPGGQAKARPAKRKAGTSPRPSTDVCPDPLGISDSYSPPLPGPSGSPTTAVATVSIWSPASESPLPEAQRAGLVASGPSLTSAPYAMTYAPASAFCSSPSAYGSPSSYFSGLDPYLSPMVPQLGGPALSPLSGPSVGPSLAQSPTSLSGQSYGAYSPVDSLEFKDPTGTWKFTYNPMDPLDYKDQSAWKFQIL
Method in brief: as §1

[19] = molecular target: ETV1 (Homo sapiens, UniProt P50549 1-477); details: protein: recombinant; tags: N-terminal GST; dsDNA, one strand shown
Chain of ETV1 (P50549 whole entry): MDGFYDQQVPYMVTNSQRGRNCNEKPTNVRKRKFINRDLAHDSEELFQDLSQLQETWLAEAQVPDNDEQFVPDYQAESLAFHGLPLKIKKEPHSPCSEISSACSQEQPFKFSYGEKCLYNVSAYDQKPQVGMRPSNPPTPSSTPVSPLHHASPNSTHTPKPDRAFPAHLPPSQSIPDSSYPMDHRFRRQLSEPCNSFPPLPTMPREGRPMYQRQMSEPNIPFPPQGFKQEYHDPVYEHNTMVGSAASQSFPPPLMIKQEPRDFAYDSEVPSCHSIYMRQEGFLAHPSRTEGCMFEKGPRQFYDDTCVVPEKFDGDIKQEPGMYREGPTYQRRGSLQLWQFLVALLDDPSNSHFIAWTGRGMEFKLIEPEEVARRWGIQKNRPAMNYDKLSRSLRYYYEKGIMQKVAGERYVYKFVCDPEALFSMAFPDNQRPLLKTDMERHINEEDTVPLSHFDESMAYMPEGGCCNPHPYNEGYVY
Method in brief: as §1

In the case of CATCCC, the binding signal [1] is reported as 1.39 fold enrichment (6-mer frequency, TF over GST control), the binding signal [2] is reported as 1.22 fold enrichment (6-mer frequency, TF over GST control) and the binding signal [3] is reported as 1.24 fold enrichment (6-mer frequency, TF over GST control). For the same sequence, the binding signal [4] was 1.29 fold enrichment (6-mer frequency, TF over GST control), the binding signal [5] was 1.29 fold enrichment (6-mer frequency, TF over GST control) and the binding signal [6] was 1.29 fold enrichment (6-mer frequency, TF over GST control). For the same sequence, the binding signal [7] was 1.25 fold enrichment (6-mer frequency, TF over GST control), the binding signal [8] was 1.26 fold enrichment (6-mer frequency, TF over GST control) and the binding signal [9] was 1.24 fold enrichment (6-mer frequency, TF over GST control). The binding signal [10] was 1.18 fold enrichment (6-mer frequency, TF over GST control), the binding signal [11] was 1.31 fold enrichment (6-mer frequency, TF over GST control) and the binding signal [12] was 1.05 fold enrichment (6-mer frequency, TF over GST control). The binding signal [13] was 1.3 fold enrichment (6-mer frequency, TF over GST control), the binding signal [14] was 1.22 fold enrichment (6-mer frequency, TF over GST control) and the binding signal [15] was 1.22 fold enrichment (6-mer frequency, TF over GST control). The binding signal [16] was 1.15 fold enrichment (6-mer frequency, TF over GST control), the binding signal [17] was 1.27 fold enrichment (6-mer frequency, TF over GST control) and the binding signal [18] was 1.05 fold enrichment (6-mer frequency, TF over GST control). The binding signal [19] was 1.16 fold enrichment (6-mer frequency, TF over GST control).
